This note sets out measurements from PubChem BioAssay.

Activity calls are given as the source filed them.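 How the source made its calls, unless noted: active means visually confirmed hit in the image check and inhibition above 20%; inconclusive means visually confirmed hit but inhibition not above 20%; inactive means no visual hit in the image check.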

One experiment can be described thus: inhibitors of mutant huntingtin aggregation, primary screen, imaging, exon1htt(103Q)mCFP cells, high-content imaging (AID 483;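 active means visual image review flags a hit and inhibition of aggregation exceeds 20%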;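 further: compound exposure lasted 3 days before fixation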;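 on nuclei count: percent of the per-plate median nuclei count of sample wells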). The following applies: exon1htt(103Q)mCFP cell line, aggregate imaging, at 2 µM; inhibition of aggregation: stronger effect = higher value; nuclei count: measured here: cell count, toxicity.
For `CCOc1ccccc1N(C(=O)c1ccco1)C(C(=O)NC1CCCC1)c1cccnc1` (configuration not stated), the inhibition of aggregation is 12.2% (inactive) and the nuclei count came to 79.6%.
The like results for `CCn1cc(C(=O)NCc2ccccc2OC)c(=O)c2cc(S(=O)(=O)N(C)C)ccc21` were, in that order, 7.5% (inactive) and 74.5%.
Turning to `CC1CCCN(C(=O)CN2CCN(C(=O)c3ccco3)CC2)C1` (configuration not stated), the inhibition of aggregation is 20.8% (inactive) and the nuclei count is 76%.
For `N#Cc1nc(COc2ccccc2Cl)oc1N1CCCCCC1`, in that order: -17.4% (inactive) and 92.6%.
The like results for `Cc1nc2sc(C(c3cccc(F)c3)N3CCC(C)CC3)c(O)n2n1` (configuration not stated) were, in that order, -13.1% (inactive) and 109%.
The like results for `CC1CCCN(c2ccc(C(=O)NCc3cccs3)cn2)C1` (configuration not stated) were, in that order, -22.9% (inactive) and 112%.
`O=C(C1CCC(CNS(=O)(=O)c2cccc3cccnc23)CC1)N1CCCC1` (configuration not stated): the inhibition of aggregation is -15.3% (inactive) and the nuclei count was found to be 67.8%.
For `O=C1c2ccccc2C(Nc2ccc3c(c2)OCO3)N1Cc1ccc2c(c1)OCO2` (configuration not stated), in that order: -8.3% (inactive) and 63.8%.
For `NC(=O)C1CCN(C(=O)c2cc3n(n2)C(C(F)(F)F)CC(c2ccco2)N3)CC1` (configuration not stated), in that order: 2.5% (inactive) and 93.4%.
Turning to `O=C(Cn1ncc2c1-c1ccccc1OC2)Nc1ccc(Cl)cn1`, the nuclei count amounted to 114% and the inhibition of aggregation is -7.1% (inactive).
For `O=C(NC1CCCCC1)C(c1ccc(Cl)cc1)N(C(=O)c1cnccn1)c1ccc2c(c1)OCO2` (configuration not stated), the inhibition of aggregation was 21.6% (inactive) and the nuclei count came out at 93.8%.
Take `COc1ccc(NC(=O)c2cnc3n(c2=O)CCS3)cc1OC`: the inhibition of aggregation is -15% (inactive) and the nuclei count stood at 92.4%.
For `COc1ccccc1N1CCN(C(=O)CSc2nc3ncnc(N)c3[nH]2)CC1`, in that order: -0.2% (inactive) and 110%.
Consider `CC(C)(C)c1nc(CN2CCOCC2)ccc1O`, for which the inhibition of aggregation is 21.1% (inactive) and the nuclei count was found to be 104%.
Turning to `Cc1ccccc1C(=O)NC1CCN(Cc2nnnn2Cc2ccccc2)CC1`, the nuclei count amounted to 110% and the inhibition of aggregation was -10.9% (inactive).
The like results for `COCCn1c(C)c(C(=O)O)sc1=S` were, in that order, 86.9% and 8.1% (inactive).
For `Cc1sc2nc(SCC(=O)N3CCN(CCO)CC3)n(-c3ccccc3)c(=O)c2c1C`, in that order: 111% and -7.3% (inactive).
The like results for `O=C(c1ccco1)N1CCN(c2nc(C(F)(F)F)nc3c2nnn3Cc2ccccc2)CC1` were, in that order, 87.1% and -6.6% (inactive).
As to `Cc1ccccc1CN1CCN(C(=O)c2cccc(F)c2)CC1`, the nuclei count worked out at 91.7% and the inhibition of aggregation is 14.5% (inactive).
The like results for `CCOC(=O)c1c(COC(=O)c2ccco2)nc2ccccc2[n+]1[O-]` were, in that order, 107% and 8.4% (inactive).
Take `COC(=O)CCCCC(=O)C1C(=O)CC(C)(C)C(C(=O)OC)C1=O` (configuration not stated): the nuclei count was 96.5% and the inhibition of aggregation is -13.3% (inactive).
The like results for `COCCn1c(CN2CCN(c3ccccc3F)CC2)nc2c1c(=O)n(C)c(=O)n2C` were, in that order, 92.3% and 0.1% (inactive).
In the case of `CC(C)(C#N)Nn1cnnc1`, the nuclei count is 109% and the inhibition of aggregation was 13.2% (inactive).
For the compound `CCC(C)(C(=O)NC1CCCC1)N(Cc1cccs1)C(=O)Cc1cccs1` (configuration not stated), the nuclei count was 127% and the inhibition of aggregation is 21% (inactive).
For `COc1cccc(CN=CC2=C(O)CC(C)(C)CC2=O)c1OC`, in that order: 99.6% and -1.8% (inactive).
For `Cc1[nH]c2c(C)cccc2c(=O)c1Br`, in that order: 106% and 12.7% (inactive).

Another experiment is described as follows: inhibitors of E-selectin induction by TNFa, primary screen, imaging, HUVEC, immunofluorescence, MLSMR starter and 10KST1 sets (AID 487).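 On inhibition: signal is fraction of cell area covered by stained E-selectin grains.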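 On nuclei count: 100% = median nuclei count of all wells on the same plate.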 The conditions noted are these: HUVEC TNFalpha-induced E-selectin immunofluorescence imaging, at 2 µM; inhibition: stronger effect = higher value; nuclei count: measured here: cell number, toxicity.
Regarding `COc1ccccc1CCNC(=O)C1CCCO1` (configuration not stated), the inhibition (as a rule, the drop in the measured response relative to a control, in per cent) was -45.2% (inactive) and the nuclei count came out at 98.9%.
On to `CSc1ccccc1NC(=O)C1CCCO1` (configuration not stated), for which the nuclei count was found to be 117% and the inhibition was -73% (inactive).
Take `Cn1c(=O)cc(OCCCC(=O)N2CCCCC2)c2ccccc21`: the inhibition was -22.3% (inactive) and the nuclei count was determined as 112%.
For `CCCc1[nH]nc2c1C(c1cn[nH]c1-c1ccc(F)cc1)C(C#N)=C(N)O2` (configuration not stated), in that order: -43.7% (inactive) and 137%.
For `CN1C(=S)SC(C)(NO)C1(C)C` (configuration not stated), the nuclei count came to 107% and the inhibition was 2.9% (inactive).
In the case of `O=C(NCc1ccc2c(c1)OCO2)C1CCC(CNc2c(N3CCCCC3)c(=O)c2=O)CC1` (configuration not stated), the inhibition is 11.9% (inactive) and the nuclei count was 104%.
Turning to `CC(C)(CO)NC(=O)CCCOc1ccc(Cl)cc1Cl`, the nuclei count was 98.8% and the inhibition was 35.5% (inactive).
The like results for `CN(C(=O)C1CCOC1)c1nnc(-c2cccnc2)s1` (configuration not stated) were, in that order, 116% and -41.7% (inactive).
The like results for `COc1ccc(OC)c2[nH]c(=O)c(CCNC(=O)CC(C)C)cc12` were, in that order, 89.8% and 62.7% (active).
With `COc1ccc(S(=O)(=O)N2CCCC2C(=O)Nc2ccc(O)cc2)cc1` (configuration not stated), the nuclei count came out at 111% and the inhibition is -23.4% (inactive).
For `CCN(CC)Cc1nc2c(c(=O)[nH]1)C1(CCCCC1)Cc1ccccc1-2`, in that order: 101% and -17% (inactive).
For the compound `COc1ccc(NC(=O)C2CCCCN2S(=O)(=O)c2ccc(F)cc2)cc1` (configuration not stated), the nuclei count came to 105% and the inhibition is -67.7% (inactive).
The like results for `CCOC(=O)c1c(NC(=O)c2cccs2)sc2c1CCN(C(=O)OCC)C2` were, in that order, 115% and 14.8% (inactive).
Regarding `Cc1c(NC(=O)c2ccc(COc3ccc4ccccc4c3)o2)c(=O)n(-c2ccccc2)n1C`, the inhibition is -55.3% (inactive) and the nuclei count amounted to 109%.
For `CCOc1ccccc1N(C(=O)c1ccco1)C(C(=O)NC1CCCC1)c1cccnc1` (configuration not stated), in that order: 10% (inactive) and 116%.
Turning to `CCn1cc(C(=O)NCc2ccccc2OC)c(=O)c2cc(S(=O)(=O)N(C)C)ccc21`, the nuclei count was determined as 113% and the inhibition was -39.5% (inactive).
On to `CC1CCCN(C(=O)CN2CCN(C(=O)c3ccco3)CC2)C1` (configuration not stated), for which the inhibition is -18.8% (inactive) and the nuclei count was determined as 152%.
As for `N#Cc1nc(COc2ccccc2Cl)oc1N1CCCCCC1`, the nuclei count came to 102% and the inhibition is 17.1% (inactive).
For `Cc1nc2sc(C(c3cccc(F)c3)N3CCC(C)CC3)c(O)n2n1` (configuration not stated), in that order: 108% and 9.7% (inactive).
For `CC1CCCN(c2ccc(C(=O)NCc3cccs3)cn2)C1` (configuration not stated), in that order: 139% and -67.5% (inactive).
In the case of `O=C(C1CCC(CNS(=O)(=O)c2cccc3cccnc23)CC1)N1CCCC1` (configuration not stated), the inhibition was -43.8% (inactive) and the nuclei count turned out to be 112%.
For `O=C1c2ccccc2C(Nc2ccc3c(c2)OCO3)N1Cc1ccc2c(c1)OCO2` (configuration not stated), in that order: -0.3% (inactive) and 107%.
The like results for `NC(=O)C1CCN(C(=O)c2cc3n(n2)C(C(F)(F)F)CC(c2ccco2)N3)CC1` (configuration not stated) were, in that order, -83.5% (inactive) and 100%.
For `O=C(Cn1ncc2c1-c1ccccc1OC2)Nc1ccc(Cl)cn1`, the inhibition was -55% (inactive) and the nuclei count is 116%.
The like results for `O=C(NC1CCCCC1)C(c1ccc(Cl)cc1)N(C(=O)c1cnccn1)c1ccc2c(c1)OCO2` (configuration not stated) were, in that order, -87% (inactive) and 110%.
The like results for `COc1ccc(NC(=O)c2cnc3n(c2=O)CCS3)cc1OC` were, in that order, -9.5% (inactive) and 98.8%.
For `COc1ccccc1N1CCN(C(=O)CSc2nc3ncnc(N)c3[nH]2)CC1`, the inhibition is -144% (inactive) and the nuclei count was determined as 162%.
Turning to `CC(C)(C)c1nc(CN2CCOCC2)ccc1O`, the nuclei count was 109% and the inhibition is -58.3% (inactive).
Regarding `Cc1ccccc1C(=O)NC1CCN(Cc2nnnn2Cc2ccccc2)CC1`, the nuclei count was determined as 111% and the inhibition was -36.5% (inactive).
The like results for `COCCn1c(C)c(C(=O)O)sc1=S` were, in that order, 104% and -4.7% (inactive).
The like results for `Cc1sc2nc(SCC(=O)N3CCN(CCO)CC3)n(-c3ccccc3)c(=O)c2c1C` were, in that order, 121% and -55% (inactive).
The like results for `O=C(c1ccco1)N1CCN(c2nc(C(F)(F)F)nc3c2nnn3Cc2ccccc2)CC1` were, in that order, 103% and -10.1% (inactive).
Regarding `Cc1ccccc1CN1CCN(C(=O)c2cccc(F)c2)CC1`, the inhibition was 2.5% (inactive) and the nuclei count was found to be 119%.
For `CCOC(=O)c1c(COC(=O)c2ccco2)nc2ccccc2[n+]1[O-]`, in that order: -31.9% (inactive) and 120%.
For the compound `COC(=O)CCCCC(=O)C1C(=O)CC(C)(C)C(C(=O)OC)C1=O` (configuration not stated), the inhibition was -1.3% (inactive) and the nuclei count came to 121%.
With `COCCn1c(CN2CCN(c3ccccc3F)CC2)nc2c1c(=O)n(C)c(=O)n2C`, the inhibition was 2.6% (inactive) and the nuclei count was 90.2%.
For `CC(C)(C#N)Nn1cnnc1`, the nuclei count came to 110% and the inhibition is -1.2% (inactive).
Consider `CCC(C)(C(=O)NC1CCCC1)N(Cc1cccs1)C(=O)Cc1cccs1` (configuration not stated), for which the inhibition is -7.8% (inactive) and the nuclei count stood at 112%.
For `COc1cccc(CN=CC2=C(O)CC(C)(C)CC2=O)c1OC`, in that order: -1.5% (inactive) and 111%.
The like results for `Cc1[nH]c2c(C)cccc2c(=O)c1Br` were, in that order, 30.1% (inactive) and 85.5%.
